From the supplement of paper PMC10849652
The full data set covers some 7,900 targets. This sample favours those with a hit. About 0.6% of all pairs of compound and target were hits. A number with no mark means an inactive call.

What was measured:
Test in all cases: log2 fold change, soluble protein after heating vs DMSO (PISA); higher = thermal stabilisation; K562 cells, 10 uM, 30 min; active = over 0.2 and 3.5 SD of the protein, either way, in both replicates (recomputed)
IRAK-1-4 Inhibitor I = compound: C1COCCN1CCN2C3=CC=CC=C3N=C2NC(=O)C4=CC(=CC=C4)[N+](=O)[O-] [IRAK-1-4 Inhibitor I]
Procedure, shortened: (§1)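 Aliquots of K562 cells (2×10^6 cells/mL) treated with 10 μM compound for 30 min were heated for 3 min over 48°C-58°C. After pooling and extraction in PBS with 0.5% NP-40 at 4°C, soluble protein from a 21,000xg, 90 min spin was quantified by TMTpro 16plex LC-MS/MS with channel sums equalised. Thermal stability is expressed against control samples, from duplicates, as a log2 fold change.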

ibrutinib = compound: C=CC(=O)N1CCC[C@@H](n2nc(-c3ccc(Oc4ccccc4)cc3)c3c(N)ncnc32)C1 [ibrutinib]
Procedure, shortened: as §1

[1] = compound: CC(=O)c1cnc2ccc(-c3cc(Cl)c(O)c(Cl)c3)nc2c1N[C@H]1CC[C@H](CN(C)C)CC1
Procedure, shortened: as §1

ralimetinib = compound: CC(C)(C)Cn1c(N)nc2ccc(-c3[nH]c(C(C)(C)C)nc3-c3ccc(F)cc3)nc21 [ralimetinib]
Procedure, shortened: as §1

[2] = compound: CC(C)(O)CC(=O)NCCn1ccc2ncnc(Nc3ccc(Oc4cccc(C(F)(F)F)c4)c(Cl)c3)c21
Procedure, shortened: as §1

[3] = compound: CC(C)C1=C2N=C(C=C(N2N=C1)NCC3=CC=CC=C3)NCCCCCCN
Procedure, shortened: as §1

[4] = compound: CC(C)C[C@@H](C=O)NC(=O)[C@H](CC(C)C)NC(=O)[C@H](CC(C)C)NC(=O)OCc1ccccc1
Procedure, shortened: as §1

pinometostat = compound: CC(C)N(C[C@H]1O[C@@H](n2cnc3c(N)ncnc32)[C@H](O)[C@@H]1O)[C@H]1C[C@@H](CCc2nc3cc(C(C)(C)C)ccc3[nH]2)C1 [pinometostat]
Procedure, shortened: as §1

[5] = compound: CC1=C(C(CC(=O)N1)C2=CC=C(C=C2)C(F)(F)F)C(=O)NC3=C(C=C4C(=C3)C=NN4)F
Procedure, shortened: as §1

[6] = compound: CC1=C(C2=C(C=C1)C(=O)C3=CC=CC=C3N2CCCN)C
Procedure, shortened: as §1

Sequence of UniProt Q9NVC6 (Q9NVC6 whole entry, looked up): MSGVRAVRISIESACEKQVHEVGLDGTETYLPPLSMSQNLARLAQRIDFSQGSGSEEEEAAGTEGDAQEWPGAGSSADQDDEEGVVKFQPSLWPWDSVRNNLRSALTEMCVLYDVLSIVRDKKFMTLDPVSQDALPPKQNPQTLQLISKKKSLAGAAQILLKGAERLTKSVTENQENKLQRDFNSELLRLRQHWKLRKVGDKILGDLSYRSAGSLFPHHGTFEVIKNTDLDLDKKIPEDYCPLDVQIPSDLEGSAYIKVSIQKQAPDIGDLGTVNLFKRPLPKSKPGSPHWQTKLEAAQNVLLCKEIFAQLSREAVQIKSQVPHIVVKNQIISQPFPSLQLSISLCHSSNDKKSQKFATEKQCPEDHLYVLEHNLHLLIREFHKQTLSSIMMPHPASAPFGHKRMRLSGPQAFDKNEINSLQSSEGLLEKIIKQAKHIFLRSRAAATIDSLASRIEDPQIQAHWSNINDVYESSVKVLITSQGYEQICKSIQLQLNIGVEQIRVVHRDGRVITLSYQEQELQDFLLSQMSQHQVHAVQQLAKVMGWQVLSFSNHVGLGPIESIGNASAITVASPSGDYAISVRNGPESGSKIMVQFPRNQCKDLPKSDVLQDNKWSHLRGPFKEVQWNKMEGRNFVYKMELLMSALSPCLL
Sequence of UniProt Q9NVH2 (Q9NVH2 whole entry, looked up): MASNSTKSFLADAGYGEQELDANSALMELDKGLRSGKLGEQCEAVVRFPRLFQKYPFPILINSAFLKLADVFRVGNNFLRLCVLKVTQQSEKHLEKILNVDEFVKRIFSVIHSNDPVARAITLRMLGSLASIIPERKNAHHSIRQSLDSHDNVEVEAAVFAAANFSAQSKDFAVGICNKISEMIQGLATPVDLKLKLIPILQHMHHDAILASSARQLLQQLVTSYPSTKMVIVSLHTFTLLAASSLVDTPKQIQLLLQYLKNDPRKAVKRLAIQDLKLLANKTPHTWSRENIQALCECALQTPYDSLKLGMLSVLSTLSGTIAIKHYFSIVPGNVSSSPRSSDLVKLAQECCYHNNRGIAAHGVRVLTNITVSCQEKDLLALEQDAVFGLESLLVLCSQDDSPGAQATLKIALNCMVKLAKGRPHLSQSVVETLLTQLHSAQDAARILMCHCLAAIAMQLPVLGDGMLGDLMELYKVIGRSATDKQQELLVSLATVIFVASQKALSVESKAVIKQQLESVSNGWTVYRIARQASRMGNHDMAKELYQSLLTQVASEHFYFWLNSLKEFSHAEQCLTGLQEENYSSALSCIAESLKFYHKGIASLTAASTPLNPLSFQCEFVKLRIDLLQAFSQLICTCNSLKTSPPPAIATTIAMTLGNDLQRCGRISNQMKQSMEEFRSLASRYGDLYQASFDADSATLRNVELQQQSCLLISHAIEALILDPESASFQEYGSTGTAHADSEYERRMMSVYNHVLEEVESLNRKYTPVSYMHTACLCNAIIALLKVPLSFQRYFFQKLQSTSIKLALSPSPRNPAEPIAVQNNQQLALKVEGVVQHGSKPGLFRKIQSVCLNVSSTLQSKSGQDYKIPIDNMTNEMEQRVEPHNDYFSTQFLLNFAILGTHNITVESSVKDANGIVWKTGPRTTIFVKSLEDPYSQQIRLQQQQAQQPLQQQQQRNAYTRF
Sequence of UniProt Q8IWB1 (Q8IWB1 whole entry, looked up): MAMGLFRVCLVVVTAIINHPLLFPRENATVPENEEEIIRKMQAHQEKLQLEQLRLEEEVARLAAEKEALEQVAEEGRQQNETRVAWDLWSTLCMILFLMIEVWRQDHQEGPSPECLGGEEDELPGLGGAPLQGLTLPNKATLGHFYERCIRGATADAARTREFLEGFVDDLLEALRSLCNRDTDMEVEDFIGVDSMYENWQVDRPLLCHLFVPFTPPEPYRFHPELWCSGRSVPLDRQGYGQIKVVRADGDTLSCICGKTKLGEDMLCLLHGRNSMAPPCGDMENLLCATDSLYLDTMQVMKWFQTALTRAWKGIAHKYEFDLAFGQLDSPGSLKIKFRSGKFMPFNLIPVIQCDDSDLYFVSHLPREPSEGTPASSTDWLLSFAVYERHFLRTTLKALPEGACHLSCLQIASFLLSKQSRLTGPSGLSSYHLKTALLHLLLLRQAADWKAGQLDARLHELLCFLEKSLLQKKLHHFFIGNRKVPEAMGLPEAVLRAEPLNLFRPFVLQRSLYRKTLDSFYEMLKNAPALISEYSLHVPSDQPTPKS
Sequence of UniProt Q8WVP7 (Q8WVP7 whole entry, looked up): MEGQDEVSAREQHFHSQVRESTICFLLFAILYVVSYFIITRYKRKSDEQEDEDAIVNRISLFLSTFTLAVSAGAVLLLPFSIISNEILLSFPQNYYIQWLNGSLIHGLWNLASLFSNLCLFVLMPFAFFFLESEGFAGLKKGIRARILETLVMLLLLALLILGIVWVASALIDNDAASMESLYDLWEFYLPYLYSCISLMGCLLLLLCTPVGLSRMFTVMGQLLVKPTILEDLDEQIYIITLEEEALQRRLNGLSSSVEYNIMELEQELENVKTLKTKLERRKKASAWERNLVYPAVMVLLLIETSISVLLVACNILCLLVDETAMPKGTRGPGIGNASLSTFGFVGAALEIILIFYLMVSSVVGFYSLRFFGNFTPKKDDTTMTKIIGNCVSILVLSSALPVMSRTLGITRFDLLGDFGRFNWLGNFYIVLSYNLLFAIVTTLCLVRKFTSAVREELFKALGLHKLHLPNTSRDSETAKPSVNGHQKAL
Sequence of UniProt Q4G0J3 (Q4G0J3 whole entry, looked up): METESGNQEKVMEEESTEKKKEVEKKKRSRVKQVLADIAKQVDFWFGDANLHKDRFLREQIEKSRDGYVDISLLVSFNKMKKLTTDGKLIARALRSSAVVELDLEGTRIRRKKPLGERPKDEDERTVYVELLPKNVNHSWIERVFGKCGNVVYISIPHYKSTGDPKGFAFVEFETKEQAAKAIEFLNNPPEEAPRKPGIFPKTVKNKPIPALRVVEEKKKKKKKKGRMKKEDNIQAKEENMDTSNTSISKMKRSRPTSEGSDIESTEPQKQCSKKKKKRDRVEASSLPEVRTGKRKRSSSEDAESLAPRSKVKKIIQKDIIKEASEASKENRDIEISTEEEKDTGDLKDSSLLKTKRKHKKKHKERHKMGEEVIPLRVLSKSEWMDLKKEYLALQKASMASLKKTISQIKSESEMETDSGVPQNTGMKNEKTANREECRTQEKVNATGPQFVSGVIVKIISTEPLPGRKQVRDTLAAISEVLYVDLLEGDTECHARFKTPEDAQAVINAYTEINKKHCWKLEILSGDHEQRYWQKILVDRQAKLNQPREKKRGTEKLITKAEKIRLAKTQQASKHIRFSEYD
Sequence of UniProt Q9P244 (Q9P244 whole entry, looked up): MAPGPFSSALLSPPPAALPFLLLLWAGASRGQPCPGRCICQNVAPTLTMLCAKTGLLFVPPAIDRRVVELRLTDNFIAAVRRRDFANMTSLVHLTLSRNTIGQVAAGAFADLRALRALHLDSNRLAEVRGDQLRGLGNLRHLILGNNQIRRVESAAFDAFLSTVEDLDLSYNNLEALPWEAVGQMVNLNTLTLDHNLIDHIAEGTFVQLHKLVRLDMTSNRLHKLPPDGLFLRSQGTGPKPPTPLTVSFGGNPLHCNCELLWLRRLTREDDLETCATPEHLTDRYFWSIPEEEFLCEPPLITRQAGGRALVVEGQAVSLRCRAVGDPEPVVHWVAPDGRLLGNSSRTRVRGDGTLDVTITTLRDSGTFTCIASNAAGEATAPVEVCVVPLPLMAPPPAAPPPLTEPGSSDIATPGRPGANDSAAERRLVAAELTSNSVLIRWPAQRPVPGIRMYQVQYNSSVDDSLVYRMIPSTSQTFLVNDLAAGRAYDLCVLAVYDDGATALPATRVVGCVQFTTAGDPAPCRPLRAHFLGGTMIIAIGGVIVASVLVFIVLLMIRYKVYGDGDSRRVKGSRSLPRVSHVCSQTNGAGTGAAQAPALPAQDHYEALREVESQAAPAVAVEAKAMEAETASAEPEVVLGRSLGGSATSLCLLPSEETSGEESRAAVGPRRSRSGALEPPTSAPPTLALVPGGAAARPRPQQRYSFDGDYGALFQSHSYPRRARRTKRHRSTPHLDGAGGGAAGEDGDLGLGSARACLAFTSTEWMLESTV
Sequence of UniProt Q16539 (Q16539 whole entry, looked up): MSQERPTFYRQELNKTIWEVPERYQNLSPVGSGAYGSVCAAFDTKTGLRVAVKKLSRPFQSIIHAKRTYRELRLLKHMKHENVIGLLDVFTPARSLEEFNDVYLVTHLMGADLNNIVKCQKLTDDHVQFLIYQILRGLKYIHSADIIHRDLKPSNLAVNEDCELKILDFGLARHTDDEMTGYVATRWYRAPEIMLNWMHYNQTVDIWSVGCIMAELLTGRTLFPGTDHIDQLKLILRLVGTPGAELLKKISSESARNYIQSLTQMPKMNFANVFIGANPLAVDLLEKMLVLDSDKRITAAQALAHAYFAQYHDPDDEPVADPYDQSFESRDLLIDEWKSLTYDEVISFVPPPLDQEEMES
Sequence of UniProt Q02750 (Q02750 whole entry, looked up): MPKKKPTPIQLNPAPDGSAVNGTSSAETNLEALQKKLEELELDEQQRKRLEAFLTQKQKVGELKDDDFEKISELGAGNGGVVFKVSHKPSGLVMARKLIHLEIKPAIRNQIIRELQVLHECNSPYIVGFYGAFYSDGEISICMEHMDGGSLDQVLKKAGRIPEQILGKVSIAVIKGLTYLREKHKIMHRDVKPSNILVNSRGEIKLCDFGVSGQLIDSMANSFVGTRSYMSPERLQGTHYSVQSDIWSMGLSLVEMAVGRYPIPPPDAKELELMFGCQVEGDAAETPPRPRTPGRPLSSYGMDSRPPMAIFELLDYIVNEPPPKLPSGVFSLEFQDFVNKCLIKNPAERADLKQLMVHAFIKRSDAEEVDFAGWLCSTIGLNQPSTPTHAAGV
Sequence of UniProt Q9Y287 (Q9Y287 whole entry, looked up): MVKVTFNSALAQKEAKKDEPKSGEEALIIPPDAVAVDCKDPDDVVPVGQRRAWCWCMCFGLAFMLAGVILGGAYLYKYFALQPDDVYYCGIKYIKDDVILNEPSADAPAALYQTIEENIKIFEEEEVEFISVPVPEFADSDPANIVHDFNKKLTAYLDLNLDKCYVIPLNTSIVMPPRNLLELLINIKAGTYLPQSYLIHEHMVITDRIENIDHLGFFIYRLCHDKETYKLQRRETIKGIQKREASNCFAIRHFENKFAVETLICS

Row | Target | log2 fold change (IRAK-1-4 Inhibitor I) | log2 fold change (ibrutinib) | log2 fold change [1] | log2 fold change (ralimetinib) | log2 fold change [2] | log2 fold change [3] | log2 fold change [4] | log2 fold change (pinometostat) | log2 fold change [5] | log2 fold change [6]
1 | MAP2K7 isoform 4 (UniProt O14733) | 0.013 | -0.301 (active) | 0.175 | -0.043 | -0.013 | -0.025 | 0.051 | 0.022 | 0.033 | 0.032
2 | LARP7 isoform 3 (UniProt Q4G0J3) | -0.061 | 0.031 | 0.063 | 0.111 | 0.021 | -0.246 | -0.057 | 0.05 | -0.063 | -0.383 (active)
3 | MAP2K3 isoform 3 (UniProt P46734) | 0.012 | 0.032 | -0.457 (active) | 0.02 | 0.059 | -0.035 | -0.022 | -0.012 | 0.064 | -0.032
4 | ITM2B (UniProt Q9Y287) | -0.008 | 0.071 | -0.043 | -0.005 | -0.042 | -0.119 | 0.197 | 0.03 | 0.117 | -0.198
5 | IGF2R (UniProt P11717) | -0.002 | 0.013 | 0.016 | -0.038 | -0.007 | -0.218 (active) | -0.009 | 0.005 | 0.029 | -0.071
6 | MAPK14 (UniProt Q16539) | -0.048 | 0.016 | 0.793 (active) | 1.52 (active) | – | -0.178 | -0.135 | -0.09 | -0.234 | 0.062
7 | MDN1 (UniProt Q9NU22) | -0.011 | -0.046 | -0.126 | -0.015 | -0.24 | -0.22 | -0.029 | -0.009 | 0.006 | 0.005
8 | LGALS8 isoform 2 (UniProt O00214) | -0.027 | -0.262 | 0.049 | – | 0.092 | 0.123 | – | 0.11 | – | 0.096
9 | MAPK14 isoform 2 (UniProt Q16539) | -0.011 | 0.001 | 1.01 (active) | 1.48 (active) | -0.096 | -0.218 | -0.089 | -0.141 | -0.152 | -0.013
10 | MED25 isoform 3 (UniProt Q71SY5) | -0.087 | 0.039 | -0.086 | -0.099 | – | 0.016 | -0.061 | 0.173 | -0.03 | 0.053
11 | ILF3 (UniProt Q12906) | -0.058 | 0.036 | – | – | 0.191 | – | – | 0.029 | -0.126 | –
12 | IPO13 (UniProt O94829) | -0.005 | -0.1 | 0.066 | 0.103 | -0.226 | -0.281 (active) | 0.002 | 0.015 | -0.026 | -0.04
13 | MAP2K5 (UniProt Q13163) | 0.063 | – | -1.19 (active) | 0.066 | – | – | -0.238 | -0.051 | – | –
14 | KPNA6 (UniProt O60684) | -0.046 | -0.032 | -0.04 | 0.077 | -0.047 | -0.239 | 0.087 | 0.087 | 0.04 | -0.15
15 | ITPRIP (UniProt Q8IWB1) | -0.063 | 0.059 | -0.013 | 0.005 | 0.007 | -0.074 | 0.082 | -0.005 | -0.001 | 0.022
16 | ITGA2B (UniProt P08514) | -0.045 | – | -0.045 | 0.054 | -0.172 | 0.462 | 0.026 | -0.064 | 0.099 | -0.121
17 | MAPKAPK3 (UniProt Q16644) | 0.031 | 0.006 | 0.332 (active) | 0.413 (active) | -0.103 | -0.121 | -0.151 | -0.039 | -0.008 | 0.045

Row | Target | log2 fold change (IRAK-1-4 Inhibitor I) | log2 fold change (ibrutinib) | log2 fold change [1] | log2 fold change (ralimetinib) | log2 fold change [2] | log2 fold change [3] | log2 fold change [4] | log2 fold change (pinometostat) | log2 fold change [5] | log2 fold change [6]
18 | MAP4K2 (UniProt Q12851) | 0.073 | -0.071 | – | – | – | – | – | 0.113 | 0.003 | 0.021
19 | MAGEA8 (UniProt P43361) | 0.014 | -0.086 | 0.128 | -0.02 | – | -0.146 | 0.068 | 0.024 | 0.077 | -0.265
20 | IL10RB (UniProt Q08334) | 0.027 | 0.079 | 0.09 | – | -0.09 | 0.063 | – | 0.04 | -0.055 | -0.089
21 | LRFN1 (UniProt Q9P244) | 0.105 | -0.018 | – | -0.009 | 0.073 | 0.107 | 0.061 | 0.029 | – | 0.008
22 | IK (UniProt Q13123) | -0.139 | -0.067 | -0.06 | -0.007 | 0.054 | 0.031 | 0.239 | 0.038 | 0.022 | 0.148
23 | LMBR1 isoform 3 (UniProt Q8WVP7) | -0.013 | -0.006 | -0.054 | -0.02 | -0.037 | -0.453 | -0.004 | 0.012 | – | -0.244
24 | KIF3B (UniProt O15066) | 0.06 | -0.029 | 0.016 | -0.048 | 0.018 | -0.021 | 0.068 | 0.033 | – | -0.008
25 | KIZ (UniProt Q2M2Z5) | -0.075 | – | 0.039 | 0.06 | – | – | -0.107 | 0.099 | – | –
26 | IL27RA (UniProt Q6UWB1) | -0.189 | 0.077 | 0.011 | 0.058 | 0.005 | 0.139 | -0.167 | 0.043 | 0.1 | 0.012
27 | MCM10 (UniProt Q7L590) | 0.096 | 0.018 | – | – | -0.115 | 0.015 | – | -0.108 | 0.07 | -0.037
28 | MAP2K1 (UniProt Q02750) | 0.047 | -0.016 | -0.349 (active) | 0.004 | -0.066 | 0.023 | 0.015 | -0.061 | 0.008 | 0.026
29 | LNPEP (UniProt Q9UIQ6) | 0.015 | 0.021 | -0.021 | 0.005 | -0.02 | 0.014 | 0 | -0.018 | 0.001 | 0.016
30 | INTS7 (UniProt Q9NVH2) | 0.021 | -0.104 | 0.029 | 0.028 | -0.085 | -0.146 | 0.077 | -0.136 | -0.07 | 0.048
31 | KCNK5 (UniProt O95279) | -0.033 | 0.019 | – | – | -0.209 | -2.03 (active) | – | 0 | – | –
32 | MED17 (UniProt Q9NVC6) | -0.076 | – | -0.371 (active) | 0.12 | -0.022 | -0.209 | 0.119 | 0.124 | -0.056 | 0.182
33 | MFSD11 (UniProt O43934) | 0.015 | 0.006 | -0.029 | – | -0.008 | – | – | -0.009 | 0.031 | 0.095
34 | MIER1 isoform 12 (UniProt Q8N108) | 0.055 | -0.012 | -0.035 | 0.033 | -0.021 | -0.062 | 0.03 | -0.013 | 0.027 | -0.122
